Active and inactive are the calls of the source. Rule for the calls: active = hit-call score of the fitted dose curve at least 0.9, where 1 is the maximum; inactive = score below 0.9.

The nature of this experiment: ATG_TAL_CIS: Attagene CIS-FACTORIAL HepG2 Assay for human TAL Basal Promoter (AID 2282966). The conditions noted are these: HepG2 Attagene cis-factorial TAL promoter reporter; actives raise or lower the signal. The method, then: ATG_CIS is a cell-based, multiplexed-readout assay that uses HepG2, a human liver cell line, with measurements taken at 24 hours after chemical dosing in a 24-well plate.ATG_TAL_CIS is one of 52 assay component(s) measured or calculated from the ATG_CIS assay. It is designed to make measurements of mRNA induction, a form of inducible reporter, as detected with fluorescence intensity signals by Reverse transcription polymerase chain reaction (RT-PCR) and Capillary electrophoresis technology.Data from the assay component ATG_TAL_CIS was analyzed into 1 assay endpoint. This assay endpoint, ATG_TAL_CIS, was analyzed with bidirectional fitting relative to DMSO as the negative control and baseline of activity. Using a type of inducible reporter, measures of mRNA for gain or loss-of-signal activity can be used to understand the background control at the transcription factor-level as they relate to the gene . Furthermore, this assay endpoint can be referred to as a secondary readout, because this assay has produced multiple assay endpoints where this one serves a background control function. To generalize the intended target to other relatable targets, this assay endpoint is annotated to the background measurement intended target family, where the subfamily is internal marker.
Human liver HepG2 cells are transiently transfected with multiple reporter transcription units (MRTUs) in 6-well plates using FuGene 6 reagent (Roche; 3 ml FuGene/1 mg DNA). The MRTU constructs are regulated by a cis-regulating element (promoter). […] A major difference between the CIS and TRANS system is that in CIS activities of endogenous TFs are measured, whereas the TRANS assay evaluates changes in activities of exogenous, chimeric NR-Gal4 proteins. […] At the end of 24 hour incubation, total RNA was isolated using TriZol reagent (Invitrogen). The isolated RNA is then reverse-transcribed using oligo(dT) primer and Mo-MLV reverse transcriptase (Invitrogen) with DNAse I (Ambion) treatment for 30 min. The one-tenth of the produced cDNA was amplified by PCR using Taq DNA polymerase (Invitrogen) and two reporter sequence-specific primers. The PCR products were fluorescently labeled by primer extension with 6-arboxyfluorescein (6-FAM) 5'-labeled reporter sequence-specific primer (2 min at 95 C, 20 s at 68 C and 10 min at 72 C) and these products were digested with 5U of HpaI (New England Biolabs) for 2h at 37 C. The fragments were purified using Qiaquick PCR columns (Qiagen), analyzed on an ABI 3130xL genetic analyzer (Applied Biosystems) with peak positions identified by using a set of X-rhodamine (ROX)-labeled MapMarker1000 molecular weight standards (BioVentures). The raw capillary electrophoresis data was processed using Attagraph software (Attagene).
Consider `CC/C=C\CCO`, for which the call was inactive.

Take `O=C(c1ccccc1)c1ccccc1O`: the molecule was called inactive.

Consider `CCc1cc(C(N)=S)ccn1`, for which the molecule was called inactive.

For the molecule `CCOc1ccc2c(c1)C(C)CC(C)(C)N2` (stereo not given), the molecule was called inactive.

For orientation: AC50 means the concentration giving half of the maximal activity seen. Regarding `Oc1ccc(Cl)cc1C1CCCC1`, the AC50 is 54.9 µM (active).

As to `N#CCN(CC#N)CCN(CC#N)CC#N`, the call was inactive.

In the case of `COc1c2occc2cc2ccc(=O)oc12`, the outcome was inactive.

For `CC1=C(CC=O)C(C)(C)CCC1`, the call was inactive.

As to `[O-][n+]1ccc(Cl)cc1`, the call was inactive.

As for `O=C(O)/C=C\C(=O)O`, the call was inactive.

For `C=C(C)C(=O)OCCCCCC`, the call was inactive.

As for `CCCCCCCCCCCCCCCCCC[N+](C)(C)C`, the AC50 was 39.2 µM (active).

For the molecule `CCC(C)=NO`, the outcome was inactive.

With `CCCCCC1CCCC(=O)O1` (stereo not given), the result was inactive.

`COC(OC)C(C)c1ccccc1` (stereo not given): the result was inactive.

Consider `CC/C=C\CCCCCO`, for which the outcome was inactive.

For the molecule `CCO[Si](OCC)(OCC)c1ccccc1`, the result was inactive.

Consider `C1=CCC=C1`, for which the molecule was classed as inactive.

Take `C=CC(C)(CCC=C(C)C)OC(=O)c1ccccc1` (stereo not given): the result was inactive.

As to `CC(=O)c1nccs1`, the outcome was inactive.

As to `NC(=O)c1ccc(N)cc1`, the result was inactive.

For `CCCCCCCCCCC1CO1` (stereo not given), the outcome was inactive.

Take `CC(C)(Oc1ccc(Cl)cc1)C(=O)O`: the result was inactive.

For `COC(=O)CCSCCC(=O)OC`, the molecule was classed as inactive.

On to `Cc1cc(-n2nc3ccc(Cl)cc3n2)c(O)c(C(C)(C)C)c1`, for which the result was inactive.

Turning to `CCCCCCC(O)CCCCCCCCCCC(=O)OC` (stereo not given), the result was inactive.

As for `CC(C)(C)NC(=O)[C@@H]1CN(Cc2cccnc2)CCN1C[C@@H](O)C[C@@H](Cc1ccccc1)C(=O)N[C@H]1c2ccccc2C[C@H]1O`, the molecule was classed as inactive.

Regarding `CCCCCCC1CCC(=O)O1` (stereo not given), the molecule was called inactive.

Take `NC(N)=Nc1nc(CSCCC(N)=NS(N)(=O)=O)cs1`: the result was inactive.

As to `O=C1CCCCCCCCCCCCCC1`, the molecule was classed as inactive.

On to `COC(=O)/C=C\C(=O)OC`, for which the AC50 is 100 µM (active).

Take `CC[N+](CC)(CC(=O)Nc1c(C)cccc1C)Cc1ccccc1` (tested in a mixture with another compound): the call was inactive.

In the case of `CCC(C)NC(N)=O` (stereo not given), the result was inactive.

`C/C=C(\C)C(=O)OCC/C=C\CC`: the molecule was classed as inactive.

In the case of `CCCCCC[C@@H](O)C/C=C\CCCCCCCC(=O)O`, the outcome was inactive.

In the case of `CN1CCCC1`, the molecule was classed as inactive.

Take `O=C(O)Cc1c[nH]c2ccccc12`: the molecule was classed as inactive.

In the case of `CCCCCCC1CCCC(=O)O1` (stereo not given), the molecule was called inactive.

Turning to `CC(C)CC(=O)CC(C)C`, the result was inactive.

For `CCCOCCC`, the outcome was inactive.

The values are drawn from PubChem BioAssay (EPA / NIEHS).
